Values joined by “and” are separate entries in the source; they are usually repeats but may differ in a detail not shown here. Equal entries are not always repeated. Records with an inconclusive call do not appear. Active and inactive are the calls of the source. Unless noted, the call rests on the fitted dose curve; in most records, active means well fitted curve in the direction sought with a large enough effect; inconclusive means small, poorly fitted or top-dose-only effect, or another doubt; inactive means no such curve, though single readings can be large; an effect the other way counts as inactive or inconclusive.
Key:
[1] = molecular target: Cytochrome P450 3A4 (Homo sapiens) (UniProt P08684); assay: qHTS Assay for Inhibitors and Substrates of Cytochrome P450 3A4 (AID 884); further: potency means the concentration at half of the fitted maximal effect; nearly all actives have a fitted effect of over 50% in size
Cytochrome P450 3A4 (Homo sapiens), sequence (P08684 whole entry, looked up): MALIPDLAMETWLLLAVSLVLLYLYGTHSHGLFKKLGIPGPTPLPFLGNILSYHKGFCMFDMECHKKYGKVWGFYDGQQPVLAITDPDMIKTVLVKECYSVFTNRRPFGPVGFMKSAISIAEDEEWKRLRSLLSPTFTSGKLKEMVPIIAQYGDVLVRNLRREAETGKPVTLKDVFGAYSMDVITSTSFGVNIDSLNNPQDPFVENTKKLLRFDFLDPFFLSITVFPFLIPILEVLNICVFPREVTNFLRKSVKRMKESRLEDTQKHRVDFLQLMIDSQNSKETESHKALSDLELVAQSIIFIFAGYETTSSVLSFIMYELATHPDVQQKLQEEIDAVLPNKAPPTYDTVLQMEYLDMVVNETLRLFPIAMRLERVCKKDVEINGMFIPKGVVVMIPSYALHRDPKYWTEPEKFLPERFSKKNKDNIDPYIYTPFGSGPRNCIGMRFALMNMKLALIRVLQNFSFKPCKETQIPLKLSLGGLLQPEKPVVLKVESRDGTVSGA
Outline: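 20 nM human CYP3A4 with 25 uM Luciferin-PPXE (at KM) in 200 mM KPO4, preincubated 10 min with compound; NADPH regeneration started a 60 min RT reaction. Luciferin detected by luminescence, normalized to 57 uM ketoconazole as full inhibition.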

[2] = molecular target: Cytochrome P450 3A4 (Homo sapiens) (UniProt P08684); assay: qHTS Assay for Activators of Cytochrome P450 3A4 (AID 885); further: nearly all actives have a fitted effect of over 65% in size
Outline: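 Steps: enzyme/substrate mix dispensed; compound added, 10 min RT; NADPH regeneration solution added, 60 min RT; luciferin detection buffer stops reaction; 20 min later luminescence measured.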

[3] = molecular target: Cytochrome P450 2D6 (Homo sapiens) (UniProt P10635); assay: qHTS Assay for Inhibitors and Substrates of Cytochrome P450 2D6 (AID 891); further: potency means the concentration at half of the fitted maximal effect; nearly all actives have a fitted effect of over 60% in size
Cytochrome P450 2D6 (Homo sapiens), sequence (P10635 whole entry, looked up): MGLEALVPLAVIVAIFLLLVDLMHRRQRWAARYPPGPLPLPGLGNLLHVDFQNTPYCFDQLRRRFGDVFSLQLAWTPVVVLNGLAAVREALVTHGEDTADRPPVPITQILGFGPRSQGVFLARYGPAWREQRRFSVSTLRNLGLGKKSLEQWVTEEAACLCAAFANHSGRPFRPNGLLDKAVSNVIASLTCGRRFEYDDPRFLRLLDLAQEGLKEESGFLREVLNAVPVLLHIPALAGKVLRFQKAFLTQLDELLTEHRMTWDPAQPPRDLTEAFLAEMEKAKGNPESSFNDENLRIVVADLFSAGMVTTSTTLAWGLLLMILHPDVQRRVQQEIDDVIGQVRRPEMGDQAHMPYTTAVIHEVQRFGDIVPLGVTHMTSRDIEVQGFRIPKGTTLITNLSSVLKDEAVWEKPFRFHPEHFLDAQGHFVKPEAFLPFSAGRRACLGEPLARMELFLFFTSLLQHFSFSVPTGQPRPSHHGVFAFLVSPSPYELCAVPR
Outline: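 Human CYP2D6 (5 nM) with 30 uM Luciferin-ME EGE (at Km) in 100 mM KPO4, compound preincubated 10 min, then NADPH regeneration system for 60 min at room temperature. Luciferin read by luminescence; normalized to 1.43 uM quinidine.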

[4] = molecular target: Cytochrome P450 2C19 (Homo sapiens) (UniProt P33261); assay: qHTS Assay for Inhibitors and Substrates of Cytochrome P450 2C19 (AID 899); further: potency means the concentration at half of the fitted maximal effect; nearly all actives have a fitted effect of over 60% in size
Outline: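 5nM enzyme + 10uM Luciferin-H EGE (=KM), 50mM KPO4; cpd pin-transferred, 10 min 37C; NADPH regen, 60 min 37C; stopped w/ luciferin detection reagent, 20 min; luminescence. Normalized to 57uM ketoconazole (AC100).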

[5] = qHTS Assay for Identification of Small Molecule Antagonists for Thrombopoietin (TPO) Signaling Pathway (AID 918); settings: TPO-dependent cell signaling reporter, antagonist mode; further: potency means the concentration at half of the fitted maximal effect; nearly all actives have a fitted effect of over 60% in size
Outline: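 Ba/F3 (murine, hTPO-R, GPIIb-luc reporter); overnight IL-3 withdrawal; cpd + TPO 26 pM final (EC50); 24 h 37 C/5% CO2; Steadylite luminescence after 10 min RT.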

[6] = molecular target: Alpha-galactosidase (Coffea arabica) (UniProt Q42656); assay: Counterscreen for Glucocerebrosidase Inhibitors: qHTS Assay for Coffee Bean alpha-Galactosidase at pH 4.5 (AID 957)
Alpha-galactosidase (Coffea arabica), sequence (Q42656 whole entry, looked up): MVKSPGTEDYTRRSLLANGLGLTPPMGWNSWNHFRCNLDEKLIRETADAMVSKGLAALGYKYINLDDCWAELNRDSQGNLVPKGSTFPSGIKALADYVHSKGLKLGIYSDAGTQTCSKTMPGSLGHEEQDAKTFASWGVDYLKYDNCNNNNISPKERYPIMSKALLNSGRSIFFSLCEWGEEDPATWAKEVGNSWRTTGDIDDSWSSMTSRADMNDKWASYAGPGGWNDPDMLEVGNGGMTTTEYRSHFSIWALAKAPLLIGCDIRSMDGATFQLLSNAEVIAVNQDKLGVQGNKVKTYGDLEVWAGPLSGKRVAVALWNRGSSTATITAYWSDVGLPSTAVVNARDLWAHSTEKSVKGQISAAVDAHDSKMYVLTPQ
Outline: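 Coffee bean alpha-galactosidase 2 nM, substrate 4-MU-alpha-Gal 80 uM, pH 4.5 citrate/Tween-20, 20 min RT. Cpd titration 0.7 nM–77 uM. Stop pH 10, fluorescence 365/440 nm; Hill-equation AC50.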

[7] = molecular target: Alpha-galactosidase (Coffea arabica) (UniProt Q42656); assay: Counterscreen for Glucocerebrosidase Inhibitors: qHTS Assay for Coffee Bean alpha-Galactosidase at pH 5.9 (AID 998)
Outline: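 Compounds were titrated from 0.7 nM to 77 uM against green coffee bean alpha-galactosidase (2 nM) using 80 uM fluorogenic 4-methylumbelliferyl substrate. After 20 min at room temperature, reactions were stopped at pH 10 and read by fluorescence.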

[8] = molecular target: DNA repair nuclease/redox regulator APEX1 (Homo sapiens) (UniProt P27695); assay: qHTS Validation Assay for Inhibitors of the Human Apurinic/apyrimidinic Endonuclease 1 (APE1) (AID 1705; further: potency means the concentration at half of the fitted maximal effect)
DNA repair nuclease/redox regulator APEX1 (Homo sapiens), sequence (P27695 whole entry, looked up): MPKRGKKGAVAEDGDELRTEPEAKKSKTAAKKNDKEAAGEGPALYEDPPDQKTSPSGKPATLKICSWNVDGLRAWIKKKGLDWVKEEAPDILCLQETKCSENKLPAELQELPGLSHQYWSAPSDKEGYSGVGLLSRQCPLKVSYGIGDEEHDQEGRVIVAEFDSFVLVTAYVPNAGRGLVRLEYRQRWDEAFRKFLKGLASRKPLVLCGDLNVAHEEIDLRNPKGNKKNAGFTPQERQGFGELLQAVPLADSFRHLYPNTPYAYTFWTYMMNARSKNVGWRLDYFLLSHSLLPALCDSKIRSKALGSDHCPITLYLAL
Outline: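 qHTS, 1536-well. APE1 + cpd 15 min RT → 50 nM TAMRA/BHQ-2 THF-abasic dsDNA substrate → kinetic fluorescence, 3 reads/60 s; delta(read3−read1) = reaction progress. No-enzyme buffer = negative control.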

[9] = Counterscreen for APE1 Inhibitors: Fluorescent Dye Displacement Validation Assay (AID 1707); further: potency means the concentration at half of the fitted maximal effect
Outline: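 Assay buffer: Tris-HCl pH7.5 with 50mM NaCl, 2 mM MgCl2, 0.01% Tween-20. Dye 250 nM, duplex 50 nM final. Readout: decrease in ThO endpoint fluorescence, 480 nm excitation, 540 nm emission.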

[10] = qHTS for differential inhibitors of proliferation of Plasmodium falciparum line 7G8 (AID 1815);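 further: potency means the concentration at half of the fitted maximal effect; parasite growth measured after three days of incubation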
[11] = qHTS for differential inhibitors of proliferation of Plasmodium falciparum line W2 (AID 1883); settings: Potency: Plasmodium falciparum W2 proliferation inhibition;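 further: potency means the concentration at half of the fitted maximal effect; parasites grown with compound for 72 h before lysis and staining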
[12] = Validation screen for inhibitors of Lassa infection (AID 463096; calls by dose curve)
[13] = molecular target: DNA polymerase III PolC-type (Bacillus subtilis (strain 168)) (UniProt P13267); assay: qHTS Validation Assay for the Inhibitors of DNA Replication in Gram-Positive Bacteria (AID 485295); further: potency means the concentration at half of the fitted maximal effect
Outline: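 First, compound is mixed with the reconstituted replication complex and held at room temperature. Next, circular single-stranded M13Gori with nucleotides starts synthesis. Finally, PicoGreen in EDTA halts the reaction and stains double-stranded product for fluorescence reading.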

[14] = molecular target: M-phase phosphoprotein 8 (Homo sapiens) (UniProt Q99549); assay: qHTS Validation Assay for Inhibitors for MPP8 Chromodomain Interactions with Methylated Histone Tails (AID 488949); further: potency means the concentration at half of the fitted maximal effect; nearly all actives have a fitted effect of over 55% in size
M-phase phosphoprotein 8 (Homo sapiens), sequence (Q99549 whole entry, looked up): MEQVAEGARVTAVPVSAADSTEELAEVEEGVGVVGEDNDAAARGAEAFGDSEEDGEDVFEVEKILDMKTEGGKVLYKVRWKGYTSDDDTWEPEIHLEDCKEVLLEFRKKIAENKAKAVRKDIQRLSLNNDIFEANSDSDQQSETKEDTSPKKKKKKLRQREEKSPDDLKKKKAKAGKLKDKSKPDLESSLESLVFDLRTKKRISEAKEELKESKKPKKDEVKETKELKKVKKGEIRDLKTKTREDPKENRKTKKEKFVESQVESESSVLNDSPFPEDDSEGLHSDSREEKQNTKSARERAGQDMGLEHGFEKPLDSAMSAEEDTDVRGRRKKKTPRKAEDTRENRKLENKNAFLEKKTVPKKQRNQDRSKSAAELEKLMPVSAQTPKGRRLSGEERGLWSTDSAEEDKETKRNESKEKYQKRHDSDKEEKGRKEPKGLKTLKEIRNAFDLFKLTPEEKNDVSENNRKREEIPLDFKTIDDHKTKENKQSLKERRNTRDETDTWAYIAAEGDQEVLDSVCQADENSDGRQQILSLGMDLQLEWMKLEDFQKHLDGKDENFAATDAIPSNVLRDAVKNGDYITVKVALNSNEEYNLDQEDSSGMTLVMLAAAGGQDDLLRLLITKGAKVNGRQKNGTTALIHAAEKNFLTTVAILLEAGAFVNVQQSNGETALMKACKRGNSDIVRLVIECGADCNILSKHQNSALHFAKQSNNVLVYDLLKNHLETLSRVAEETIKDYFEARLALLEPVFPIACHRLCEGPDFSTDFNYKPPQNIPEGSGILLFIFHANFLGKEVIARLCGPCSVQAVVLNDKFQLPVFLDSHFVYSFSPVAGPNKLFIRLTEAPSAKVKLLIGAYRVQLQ
Outline: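 50 nM MPP8 + 50 nM b-H3K9me3 peptide, PBS pH 7.4/0.01% Tween-20, 30 min RT; + cpd 30 min RT; + AlphaScreen donor/Ni-chelate acceptor beads 10 ug/mL final, 30 min dark; luminescence read.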

[15] = molecular target: Chromobox protein homolog 1 (Homo sapiens) (UniProt P83916); assay: qHTS Validation Assay for Inhibitors of HP1-beta Chromodomain Interactions with Methylated Histone Tails (AID 488953); further: potency means the concentration at half of the fitted maximal effect; nearly all actives have a fitted effect of over 50% in size
Chromobox protein homolog 1 (Homo sapiens), sequence (P83916 whole entry, looked up): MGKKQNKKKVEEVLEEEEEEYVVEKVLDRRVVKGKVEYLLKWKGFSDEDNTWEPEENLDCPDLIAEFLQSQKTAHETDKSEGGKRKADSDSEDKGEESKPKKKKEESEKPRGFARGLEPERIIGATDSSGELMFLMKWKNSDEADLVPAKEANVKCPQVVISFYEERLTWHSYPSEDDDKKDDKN
Outline: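 50 nM HP1-beta + 50 nM biotin-H3(1-18)K9me3, PBS pH 7.4, 0.01% Tween-20, 30 min RT; compound added, 30 min RT; AlphaScreen beads 10 ug/mL final, 30 min dark; luminescence read.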

[16] = Inducers of the Endoplasmic Reticulum Stress Response (ERSR) in human glioma: Validation (AID 504836)
Outline: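 ERSR induction read as luciferase luminescence (Bright-Glo, 10 min at room temperature) in stably transfected human U87-MG glioma cells exposed to compounds for 16 h, using GRP78 as sensor.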

[17] = qHTS assay for small molecule agonists of retinoid X receptor alpha signaling (AID 588544; calls by dose curve); settings: HEK293T RXRa-UAS-bla, beta-lactamase reporter, 18 h; 530 nm emission
[18] = molecular target: Retinoic acid receptor RXR-alpha (Homo sapiens) (UniProt P19793); assay: as above
Retinoic acid receptor RXR-alpha (Homo sapiens), sequence (P19793 whole entry, looked up): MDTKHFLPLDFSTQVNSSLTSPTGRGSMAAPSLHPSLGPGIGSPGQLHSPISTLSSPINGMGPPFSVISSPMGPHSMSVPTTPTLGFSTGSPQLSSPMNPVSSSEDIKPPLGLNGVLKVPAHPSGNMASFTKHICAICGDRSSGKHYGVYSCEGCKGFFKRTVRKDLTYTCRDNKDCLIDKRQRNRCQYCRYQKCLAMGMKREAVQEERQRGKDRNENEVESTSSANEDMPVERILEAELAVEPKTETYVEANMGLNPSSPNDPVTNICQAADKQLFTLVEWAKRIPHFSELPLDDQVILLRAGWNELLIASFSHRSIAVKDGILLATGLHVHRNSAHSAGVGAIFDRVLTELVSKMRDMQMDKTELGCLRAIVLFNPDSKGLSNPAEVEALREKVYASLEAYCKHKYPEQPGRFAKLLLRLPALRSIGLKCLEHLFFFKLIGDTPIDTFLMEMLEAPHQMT

[19] = molecular target: Voltage-gated inwardly rectifying potassium channel KCNH2 (Homo sapiens) (UniProt Q12809); assay: qHTS Assay for Small Molecule Inhibitors of the Human hERG Channel Activity (AID 588834);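 further: top concentration of the series differs between compounds; lower thallium flux fluorescence means stronger hERG block; nearly all actives have a fitted effect of over 50% in size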
Voltage-gated inwardly rectifying potassium channel KCNH2 (Homo sapiens), sequence (Q12809 whole entry, looked up): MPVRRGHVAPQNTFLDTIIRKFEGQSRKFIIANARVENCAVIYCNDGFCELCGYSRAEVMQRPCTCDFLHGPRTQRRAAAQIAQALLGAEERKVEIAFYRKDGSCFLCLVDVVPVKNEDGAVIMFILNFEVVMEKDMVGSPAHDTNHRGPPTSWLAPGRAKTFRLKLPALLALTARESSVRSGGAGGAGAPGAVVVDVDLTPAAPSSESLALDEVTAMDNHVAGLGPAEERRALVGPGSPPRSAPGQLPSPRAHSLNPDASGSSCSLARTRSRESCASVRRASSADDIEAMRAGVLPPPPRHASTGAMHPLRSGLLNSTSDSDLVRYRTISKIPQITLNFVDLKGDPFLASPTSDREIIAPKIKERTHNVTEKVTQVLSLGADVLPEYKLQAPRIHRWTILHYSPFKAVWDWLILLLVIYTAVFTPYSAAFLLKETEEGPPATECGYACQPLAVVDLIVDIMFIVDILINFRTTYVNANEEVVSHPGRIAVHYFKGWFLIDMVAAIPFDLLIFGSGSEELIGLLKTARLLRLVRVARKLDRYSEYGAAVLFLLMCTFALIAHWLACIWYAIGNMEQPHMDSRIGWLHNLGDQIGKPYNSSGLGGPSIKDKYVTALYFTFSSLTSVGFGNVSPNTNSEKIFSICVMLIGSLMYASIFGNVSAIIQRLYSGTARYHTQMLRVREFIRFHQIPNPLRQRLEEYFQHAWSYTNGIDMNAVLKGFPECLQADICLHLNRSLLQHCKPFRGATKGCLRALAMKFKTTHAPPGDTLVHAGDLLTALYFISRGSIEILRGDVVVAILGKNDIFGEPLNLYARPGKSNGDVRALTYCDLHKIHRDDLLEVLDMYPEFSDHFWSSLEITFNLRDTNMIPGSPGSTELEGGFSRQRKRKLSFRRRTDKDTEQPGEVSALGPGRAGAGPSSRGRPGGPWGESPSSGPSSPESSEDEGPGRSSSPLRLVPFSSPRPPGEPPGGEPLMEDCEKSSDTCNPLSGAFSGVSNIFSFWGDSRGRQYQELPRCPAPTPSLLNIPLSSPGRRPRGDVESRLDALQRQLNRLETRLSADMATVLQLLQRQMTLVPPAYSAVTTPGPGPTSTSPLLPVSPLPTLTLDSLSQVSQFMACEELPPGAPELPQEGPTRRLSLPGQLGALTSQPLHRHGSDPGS
Outline: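 hERG-BacMam U2OS, 2000 cells/well; 0.7X FluxOR loading 1 hr RT dark; cpd ~10 min 37 °C; stim buffer; FDSS fluorescence 2 min @ 1 s; AC50 Hill fit.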

[20] = qHTS assay for small molecule agonists of the antioxidant response element (ARE) signaling pathway (AID 651741; active means well fitted activation curve with a large enough effect in the signal ratio; the % refers to the signal ratio; further: potency means the concentration at half of the fitted maximal effect)
Outline: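 Quantitative HTS in HepG2 cells stably expressing an ARE-beta-lactamase reporter; 16 h compound exposure at 37 C, followed by 2 h room-temperature incubation with LiveBLAzer B/G FRET substrate and fluorescence measurement.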

[21] = qHTS assay for small molecule activators of the p53 signaling pathway (AID 651743; active means well fitted activation curve with a large enough effect in the signal ratio, not every such curve was filed as active; the % refers to the signal ratio; further: potency means the concentration at half of the fitted maximal effect); settings: HCT-116 p53RE-bla, beta-lactamase FRET ratio, 16 h; activation: stronger effect = higher value
Outline: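 Read-out is fluorescence intensity from the LiveBLAzer B/G FRET substrate, added for 2 hours at room temperature after HCT-116 p53RE-bla cells had been incubated with compounds for 16 hours at 37 C.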

[22] = qHTS assay for small molecule disruptors of the mitochondrial membrane potential - 1 hr assay (AID 651754; calls by dose curve; further: potency means the concentration at half of the fitted maximal effect; nearly all actives have a fitted effect of over 35% in size)
Outline: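 HepG2, 2,000 cells/well, overnight attachment; cpd or DMSO 1 hr, 37C/5% CO2; Mito-MPS dye 30 min, 37C; fluorescence monomer (490/535) and aggregate (540/590).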

[23] = qHTS assay for small molecule disruptors of the mitochondrial membrane potential - 5 hr assay (AID 651755; calls by dose curve; further: potency means the concentration at half of the fitted maximal effect; nearly all actives have a fitted effect of over 40% in size)
Outline: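 HepG2, 2,000 cells/well, overnight attach; cpd or DMSO 5 hr, 37C/5% CO2; Mito-MPS 30 min 37C; fluor 490/535 + 540/590 nm.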

[24] = qHTS assay to identify small molecules that stimulate interleukin-8 (IL-8) secretion (AID 651758; active means well fitted activation curve with a large enough effect in the signal ratio; the % refers to the signal ratio; further: potency means the concentration at half of the fitted maximal effect)
Outline: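 Secreted IL-8 measured by TR-FRET sandwich (cryptate and XL665 antibodies) from THP-1 cells exposed to compound overnight (16 hrs, 37 C).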

[25] = qHTS assay for environmental chemicals that activate the Aryl hydrocarbon Receptor (AhR) signaling pathway (AID 651777); settings: 1A2-DRE human hepatoma cells, luciferase, 24 h; activation: stronger effect = higher value; further: potency means the concentration at half of the fitted maximal effect; nearly all actives have a fitted effect of over 15% in size
Outline: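 Following a 24 hr incubation with test chemicals at 37 C and 5% CO2, 1A2-DRE human hepatoma cells received One-Glo reagent; after 30 min at room temperature, luciferase output reflected CYP1A2 induction via AhR.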

[26] = molecular target: Arylsulfatase A (Homo sapiens) (UniProt P15289); assay: qHTS screen for enhancers of Arylsulfatase A (ASA1): LOPAC Validation Assay (AID 720538)
Outline: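 MLD patient fibroblasts (SV40, ASA-I179S), 1536-well; adhere 6 hrs; cpd 48h, 37 degree C, 5% CO2; pNCS 0.5mM final in lysis buffer, 14h RT; stop 1N NaOH final; fluor. Ex525/Em598.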

[27] = qHTS profiling of the MIPE4 collection as inhibitors of Plasmodium falciparum (3D7) proliferation (AID 743344; call rule not given here); settings: P. falciparum 3D7 in erythrocytes, SYBR Green DNA fluorescence, 72 h; at 28.5 µM (top of the series) unless noted
Outline: (§1)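 Erythrocytes infected with P. falciparum (0.3% parasitemia, 2.5% hematocrit) incubated with compounds 72 h at 37 C, 5% CO2. Lysis with saponin/Triton buffer containing SYBR Green I, overnight at room temperature in the dark; DNA fluorescence (485/535 nm) normalised to 0.29 uM artemisinin and DMSO.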

[28] = qHTS profiling of the MIPE4 collection as inhibitors of Plasmodium falciparum (DD2) proliferation (AID 743345; call rule not given here); settings: P. falciparum Dd2 in erythrocytes, SYBR Green DNA, 72 h; at 28.5 µM (top of the series) unless noted
Outline: as §1

[29] = qHTS profiling of the MIPE4 collection as inhibitors of Plasmodium falciparum (DD2) proliferation (Rep 2) (AID 743346; call rule not given here); settings: P. falciparum Dd2 in erythrocytes, SYBR Green DNA, 72 h; at 28.5 µM (top of the series) unless noted
Outline: as §1

[30] = qHTS for Inhibitors of the Functional Ribonucleoprotein Complex (vRNP) of Lassa (LASV) Arenavirus: LASV Primary Screen - GLuc reporter signal (AID 1347082; calls by dose curve; tested in HEK293 reporter line; further: nearly all actives have a fitted effect of over 60% in size)
[31] = qHTS for Inhibitors of the Functional Ribonucleoprotein Complex (vRNP) of Lassa (LASV) Arenavirus: Viability assay - alamar blue signal for LASV Primary Screen (AID 1347083; calls by dose curve; tested in HEK293 reporter line; further: nearly all actives have a fitted effect of over 80% in size)
[32] = qHTS for Inhibitors of the Functional Ribonucleoprotein Complex (vRNP) of Lymphocytic Choriomeningitis Arenaviruses (LCMV): Viability assay - alamar blue signal for LCMV Primary Screen (AID 1347085; calls by dose curve; tested in HEK293 reporter line; further: nearly all actives have a fitted effect of over 80% in size)
[33] = molecular target: Nucleoprotein (Lymphocytic choriomeningitis virus (strain Armstrong)) (UniProt P09992); assay: qHTS for Inhibitors of the Functional Ribonucleoprotein Complex (vRNP) of Lymphocytic Choriomeningitis Arenaviruses (LCMV): LCMV Primary Screen - GLuc reporter signal (AID 1347086; calls by dose curve; further: nearly all actives have a fitted effect of over 70% in size)
Nucleoprotein (Lymphocytic choriomeningitis virus (strain Armstrong)), sequence (P09992 whole entry, looked up): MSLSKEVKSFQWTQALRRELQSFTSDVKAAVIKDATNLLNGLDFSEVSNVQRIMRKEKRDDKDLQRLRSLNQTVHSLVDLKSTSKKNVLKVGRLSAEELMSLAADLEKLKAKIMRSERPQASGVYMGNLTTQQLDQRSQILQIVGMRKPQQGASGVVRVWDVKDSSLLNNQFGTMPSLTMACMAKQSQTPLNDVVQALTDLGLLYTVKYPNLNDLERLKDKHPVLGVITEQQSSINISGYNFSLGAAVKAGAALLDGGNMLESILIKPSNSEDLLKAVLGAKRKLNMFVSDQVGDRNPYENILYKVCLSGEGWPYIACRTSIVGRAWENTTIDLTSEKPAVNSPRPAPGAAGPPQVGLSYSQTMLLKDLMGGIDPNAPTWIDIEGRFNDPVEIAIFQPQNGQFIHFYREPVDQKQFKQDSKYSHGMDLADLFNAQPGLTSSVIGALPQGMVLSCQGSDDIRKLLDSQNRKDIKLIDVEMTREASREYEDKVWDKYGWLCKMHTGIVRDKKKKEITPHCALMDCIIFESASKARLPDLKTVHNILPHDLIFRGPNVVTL

[34] = Cytotoxicity counterscreen for inhibitors of SARS-CoV-2 cell entry (AID 1645845; calls by dose curve; further: nearly all actives have a fitted effect of over 50% in size)
Outline: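 48 h compound treatment (after 1 h preincubation), HEK293-ACE2 cells, 37 C/5% CO2; ATP luminescence endpoint; normalized to cell wells and media blanks.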

[35] = Primary qHTS to identify inhibitors of SARS-CoV-2 cell entry (AID 1645846; calls by dose curve; further: nearly all actives have a fitted effect of over 45% in size); settings: activity change, negative = inhibition: at 57.1 µM (top of the series) unless noted
Outline: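 Inhibition of spike-mediated entry was scored in human ACE2-transfected Expi293F cells. Particles were MLV-pseudotyped with Wuhan-Hu-1 S carrying a 19-aa C-terminal deletion; signal was luciferase after two days, scaled between spike PP and fusion-protein-free PP.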

CRL-7250 = normal cell line; assay: qHTS assay to identify novel small-molecules to repurpose for Merkel cell carcinoma treatment (AID 1296009); settings: MCC and control cell lines, CellTiter-Glo viability, 72 h; series mostly up to 92 µM; further: nearly all actives have a fitted effect of over 60% in size
Outline: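 72 hr, 37 degree celsius; NPC 8-pt / MIPE 11-pt dose response; compound pinned in DMSO; CellTiter-Glo, 10 min RT, luminescence; normalized to no-cell and DMSO controls.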

Cc1cc(O)c2c(c1)C(=O)c1cc(O)cc(O)c1C2=O
21.4%: max response [17]
90.9%: parasite growth remaining, % of DMSO control (lower = more inhibition) [28]
76.8%: parasite growth, % of DMSO control [27]
3.76%: activity change, negative = inhibition [35]
active: Potency [1] 10 µM | Potency [3] 12.6 µM | Potency [4] 7.94 µM | Potency [5] 12.6 µM | Potency [8] 35.5 µM | Potency [9] 28.2 µM | Potency [10] 11.2 µM | Potency [11] 14.1 µM | Potency [13] 23.8 µM | Potency [14] 10.6 µM | Potency [15] 22.4 µM | Potency [20] 9.69 µM and 18.8 µM | Potency [21] 15.8 µM and 22.4 µM | Potency [22] 2.98 µM | Potency [23] 3.76 µM | Potency [24] 66.8 µM | Potency [25] 44.7 µM
inactive: Potency [2] | outcome [6] | outcome [7] | Potency [12] | outcome [16] | outcome [18] | Potency [19] | Potency [26] | Potency [30] | Potency [31] | Potency [32] | Potency [33] | Potency [34] | Potency (CRL-7250)
66.9%: parasite growth, % of control (lower = inhibition) [29]

Source: PubChem BioAssay (NCATS)
